Measured values as given in paper PMC5540273 (PLoS ONE, 2017).

Experiments:
Conditions in all cases: concentration: 1 μM, replicates: in singlicate; n = 1
ADCK4 = test system: ADCK4
AKT1 = test system: AKT1
AKT2 = test system: AKT2
AKT3 = test system: AKT3
ALK = test system: ALK
AMPK-alpha1 = test system: T1, AMPK-alpha1
T1 construct: gene PRKAA1

AMPK-alpha2 = test system: T2, AMPK-alpha2
T2 construct: gene PRKAA2

ANKK1 = test system: ANKK1
ARK5 = test system: T3, ARK5
T3 construct: gene NUAK1

ASK1 = test system: T4, ASK1
T4 construct: gene MAP3K5

ASK2 = test system: T5, ASK2
T5 construct: gene MAP3K6

AURKA = test system: AURKA
AURKB = test system: AURKB
AURKC = test system: AURKC
AXL = test system: AXL
BIKE = test system: T6, BIKE
T6 construct: gene BMP2K

BLK = test system: BLK
BMPR1A = test system: BMPR1A
BMPR1B = test system: BMPR1B
BMPR2 = test system: BMPR2
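Note: KINOMEscan kinase panel screen.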

SMILES | %Inh (ADCK4) [%] | %Inh (AKT1) [%] | %Inh (AKT2) [%] | %Inh (AKT3) [%] | %Inh (ALK) [%] | %Inh (AMPK-alpha1) [%] | %Inh (AMPK-alpha2) [%] | %Inh (ANKK1) [%] | %Inh (ARK5) [%] | %Inh (ASK1) [%] | %Inh (ASK2) [%] | %Inh (AURKA) [%] | %Inh (AURKB) [%] | %Inh (AURKC) [%] | %Inh (AXL) [%] | %Inh (BIKE) [%] | %Inh (BLK) [%] | %Inh (BMPR1A) [%] | %Inh (BMPR1B) [%] | %Inh (BMPR2) [%]
Cn1cc(-c2ccc3c(c2)CCN3C(=O)Cc2cccc(F)c2)c2c(N)ncnc21 [GSK2603358] | 35 | 0 | 9 | 0 | 20 | 7 | 22 | 0 | 17 | 11 | 0 | 20 | 95.5 | 47 | 83 | 10 | 50 | 0 | 0 | 3
Nc1ncc(-c2cccnc2)c2scc(-c3ccc4c(c3)CCN4C(=O)Cc3ccccc3)c12 [GSK683281] | 32 | 0 | 21 | 0 | 29 | 97.4 | 20 | 19 | 32 | 22 | 10 | 25 | 70 | 70 | 89 | 16 | 82 | 6 | 0 | 3
c1ccc(-c2cnc3nccnn23)cc1 [AH20685] | 17 | 0 | 0 | 0 | 20 | 0 | 0 | 0 | 0 | 0 | 0 | 0 | 13 | 0 | 0 | 0 | 37 | 0 | 0 | 0
O=C(NC1CCN(c2ccnc(Nc3ccc(F)cc3)n2)C1)c1cc2ccccc2s1 (stereo not drawn) [GSK1379716] | 61 | 0 | 16 | 0 | 3 | 7 | 20 | 0 | 21 | 14 | 9 | 4 | 24 | 53 | 19 | 26 | 62 | 0 | 0 | 0
Cc1occc1-c1ncc(OC[C@@H](N)Cc2c[nH]c3ccccc23)cc1-c1ccc2[nH]nc(C)c2c1.O=C(O)C(F)(F)F [GSK682037] | 82 | 97 | 99.8 | 87 | 24 | 12 | 0 | 0 | 0 | 0 | 7 | 0 | 0 | 53 | 35 | 90.5 | 19 | 0 | 0 | 0
COc1ccc(Nc2nccc(N3CCC(NC(=O)Nc4cccc(OC)c4)C3)n2)cc1 (stereo not drawn) [GSK1379742] | 14 | 0 | 0 | 0 | 25 | 1 | 0 | 0 | 25 | 5 | 13 | 0 | 53 | 10 | 0 | 13 | 37 | 0 | 0 | 12
COC(=O)Nc1nc2ccc(Oc3ccc(NC(=O)Nc4cc(C(F)(F)F)ccc4F)cc3)cc2n1C.Cl [GW692089] | 33 | 0 | 0 | 0 | 3 | 0 | 22 | 31 | 16 | 40 | 0 | 0 | 94.1 | 14 | 95 | 0 | 27 | 0 | 0 | 11
CCCCc1nn2ncccc2c1-c1ccnc(Nc2ccc(N3CCN(C)CC3)cc2)n1 [GW684941] | 93.1 | 0 | 0 | 0 | 72 | 5 | 9 | 0 | 62 | 0 | 16 | 96.7 | 80 | 82 | 69 | 69 | 81 | 0 | 91 | 0
NCCCC(NC(=O)c1cc(Br)c(-c2ccnc3[nH]ccc23)s1)c1ccccc1.O=C(O)C(F)(F)F.O=C(O)C(F)(F)F (stereo not drawn) [GSK1287544] | 38 | 89 | 52 | 91.8 | 32 | 17 | 35 | 0 | 54 | 0 | 0 | 74 | 56 | 95.7 | 74 | 97.9 | 0 | 0 | 0 | 21
